Assay results from PubChem BioAssay.
Calls of active or inactive are those of the source.

Key:
[1] = binders of probe aFSTL3 on microarray, primary screen, stem cell growth factor project, biochemical, small-molecule microarray, fluorescence 635/667 (AID 1064); details: higher = more signal;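 further: measures binding of the biotinylated anti-FSTL3 antibody to printed compounds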
[2] = binders from COS7 lysate, DM2A8 probe, primary screen, torsin A project, cell lysate, small-molecule microarray, fluorescence 635/667 (AID 1065); details: higher = more signal, COS7 lysate expressing mutant human TOR1A
[3] = binders of probe aFGF2 on microarray, primary screen, stem cell growth factor project, biochemical, small-molecule microarray, fluorescence 635/667 (AID 1067); details: higher = more signal;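 further: measures binding of biotinylated aFGF2 protein to printed compounds on slides; z-score merges feature fluorescence and signal-to-noise across triplicate slides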
[4] = binders of probe aFGF10 on microarray, primary screen, stem cell growth factor project, biochemical, small-molecule microarray, fluorescence 635/667 (AID 1071); details: higher = more signal;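 further: score merges 667 nm spot intensity and signal to noise from triplicate slides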
[5] = molecular target: Neurogenic locus notch homolog protein 2 (Homo sapiens) (UniProt Q04721); test: Notch2 binders on small-molecule microarrays, primary screen, biochemical, small-molecule microarray, 635 nm fluorescence, stem cell growth factors (AID 1073); details: Notch2 binding, higher = more signal
Neurogenic locus notch homolog protein 2 (Homo sapiens), sequence (Q04721 whole entry, looked up, canonical isoform): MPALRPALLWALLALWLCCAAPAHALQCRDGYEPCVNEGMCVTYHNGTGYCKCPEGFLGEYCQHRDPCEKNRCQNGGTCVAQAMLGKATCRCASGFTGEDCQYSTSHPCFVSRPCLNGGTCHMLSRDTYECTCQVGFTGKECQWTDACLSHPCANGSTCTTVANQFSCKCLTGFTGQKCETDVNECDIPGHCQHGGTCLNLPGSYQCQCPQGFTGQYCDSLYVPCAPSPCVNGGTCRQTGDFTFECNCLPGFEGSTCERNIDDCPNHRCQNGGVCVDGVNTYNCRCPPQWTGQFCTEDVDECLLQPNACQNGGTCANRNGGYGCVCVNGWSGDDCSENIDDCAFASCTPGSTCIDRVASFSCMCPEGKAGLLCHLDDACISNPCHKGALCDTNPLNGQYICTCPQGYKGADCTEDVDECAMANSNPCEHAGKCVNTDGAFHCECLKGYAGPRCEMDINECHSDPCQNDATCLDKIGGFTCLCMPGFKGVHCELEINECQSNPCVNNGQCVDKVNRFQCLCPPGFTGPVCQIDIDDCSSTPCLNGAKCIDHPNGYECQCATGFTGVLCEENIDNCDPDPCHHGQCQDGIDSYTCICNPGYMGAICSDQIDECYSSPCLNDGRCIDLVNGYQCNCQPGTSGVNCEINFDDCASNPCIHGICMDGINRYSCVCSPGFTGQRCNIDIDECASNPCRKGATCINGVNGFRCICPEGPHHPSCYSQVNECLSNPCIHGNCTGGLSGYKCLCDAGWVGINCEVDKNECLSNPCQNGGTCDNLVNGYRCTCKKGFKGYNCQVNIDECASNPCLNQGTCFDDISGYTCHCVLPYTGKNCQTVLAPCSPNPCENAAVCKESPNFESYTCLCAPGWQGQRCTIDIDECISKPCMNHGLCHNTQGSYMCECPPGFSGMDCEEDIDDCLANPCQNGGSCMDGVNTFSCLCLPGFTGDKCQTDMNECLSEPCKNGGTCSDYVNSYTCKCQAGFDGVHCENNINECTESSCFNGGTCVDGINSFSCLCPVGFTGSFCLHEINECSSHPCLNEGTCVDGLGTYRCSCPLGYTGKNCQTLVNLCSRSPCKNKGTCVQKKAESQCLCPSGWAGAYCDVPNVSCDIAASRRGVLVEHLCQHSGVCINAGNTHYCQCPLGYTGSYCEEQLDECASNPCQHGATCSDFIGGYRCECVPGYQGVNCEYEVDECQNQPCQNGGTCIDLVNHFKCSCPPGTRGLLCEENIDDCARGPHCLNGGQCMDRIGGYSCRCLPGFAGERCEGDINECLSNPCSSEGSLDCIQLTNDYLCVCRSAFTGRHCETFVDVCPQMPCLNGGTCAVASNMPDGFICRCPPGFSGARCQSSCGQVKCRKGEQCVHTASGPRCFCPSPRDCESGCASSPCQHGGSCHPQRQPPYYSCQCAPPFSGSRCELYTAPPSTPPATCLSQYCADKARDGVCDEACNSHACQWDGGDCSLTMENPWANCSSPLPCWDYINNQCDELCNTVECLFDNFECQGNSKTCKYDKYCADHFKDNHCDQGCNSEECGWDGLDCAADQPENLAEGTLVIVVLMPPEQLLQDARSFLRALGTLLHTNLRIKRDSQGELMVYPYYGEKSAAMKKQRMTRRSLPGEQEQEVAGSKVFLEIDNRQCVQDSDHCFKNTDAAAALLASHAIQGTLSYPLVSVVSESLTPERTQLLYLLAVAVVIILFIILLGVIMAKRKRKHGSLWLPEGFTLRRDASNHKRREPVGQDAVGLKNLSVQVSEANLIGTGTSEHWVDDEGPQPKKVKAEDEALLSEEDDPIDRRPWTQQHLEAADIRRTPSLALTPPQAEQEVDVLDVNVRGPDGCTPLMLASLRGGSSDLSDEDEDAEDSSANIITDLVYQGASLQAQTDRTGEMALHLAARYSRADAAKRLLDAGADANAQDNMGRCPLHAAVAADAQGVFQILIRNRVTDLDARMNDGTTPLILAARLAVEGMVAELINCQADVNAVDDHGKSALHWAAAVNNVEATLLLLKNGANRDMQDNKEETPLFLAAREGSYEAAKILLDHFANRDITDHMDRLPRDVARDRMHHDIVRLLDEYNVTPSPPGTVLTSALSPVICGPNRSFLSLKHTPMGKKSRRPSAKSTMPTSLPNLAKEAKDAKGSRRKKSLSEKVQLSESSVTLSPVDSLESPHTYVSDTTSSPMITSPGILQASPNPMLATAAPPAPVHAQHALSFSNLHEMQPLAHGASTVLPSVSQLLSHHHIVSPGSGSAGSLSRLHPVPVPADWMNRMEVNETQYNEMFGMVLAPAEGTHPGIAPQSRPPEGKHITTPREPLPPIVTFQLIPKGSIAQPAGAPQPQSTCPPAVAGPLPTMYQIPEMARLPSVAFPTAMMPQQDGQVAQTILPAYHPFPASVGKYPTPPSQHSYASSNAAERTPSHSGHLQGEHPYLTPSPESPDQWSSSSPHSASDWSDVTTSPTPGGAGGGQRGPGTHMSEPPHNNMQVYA

[6] = molecular target: Pro-neuregulin-1, membrane-bound isoform (Homo sapiens) (UniProt Q02297); test: NRG1 binders on small-molecule microarrays, primary screen, psychiatric disease protein project, biochemical, small-molecule microarray, fluorescence 635/667 (AID 1075); details: NRG1 binding, 635 nm fluorescence, higher = more signal;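 further: score combines 667 nm spot fluorescence with signal to noise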
Pro-neuregulin-1, membrane-bound isoform (Homo sapiens), sequence (Q02297 whole entry, looked up, the tested form may be a part, canonical isoform): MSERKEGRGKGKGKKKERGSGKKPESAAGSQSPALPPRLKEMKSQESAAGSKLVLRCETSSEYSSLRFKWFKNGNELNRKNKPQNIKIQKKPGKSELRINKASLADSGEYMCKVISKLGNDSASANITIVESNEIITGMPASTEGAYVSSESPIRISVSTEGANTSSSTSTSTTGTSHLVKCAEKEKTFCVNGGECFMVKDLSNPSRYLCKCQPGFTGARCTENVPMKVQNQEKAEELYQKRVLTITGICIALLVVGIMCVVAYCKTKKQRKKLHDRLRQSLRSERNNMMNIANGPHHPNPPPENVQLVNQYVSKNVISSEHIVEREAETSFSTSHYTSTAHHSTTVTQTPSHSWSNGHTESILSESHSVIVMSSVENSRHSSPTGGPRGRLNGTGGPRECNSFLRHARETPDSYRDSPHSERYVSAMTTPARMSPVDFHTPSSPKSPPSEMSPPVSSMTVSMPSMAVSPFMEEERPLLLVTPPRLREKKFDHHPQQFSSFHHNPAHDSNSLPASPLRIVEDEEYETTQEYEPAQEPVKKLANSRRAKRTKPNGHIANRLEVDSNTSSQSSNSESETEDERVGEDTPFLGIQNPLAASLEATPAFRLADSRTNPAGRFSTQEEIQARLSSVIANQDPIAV

[7] = system: Neuregulin-1 EGF-like domain; test: binders of neuregulin-1 EGF-like domain, primary screen, biochemical, small-molecule microarray, 635 nm fluorescence (AID 1081); details: small-molecule microarray binding, higher = more signal;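 further: binding of the protein to compounds printed on small-molecule microarray slides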
[8] = FRG1 promoter luciferase signal modulators, primary screen, FRG1 inhibition for FSHD, cell-based, C2C12 myotubes, firefly/Renilla luciferase, luminescence (AID 1084); details: higher = more signal, called active from +8 up or from −8 down
[9] = binders of probe aFST on microarray, primary screen, stem cell growth factor project, biochemical, small-molecule microarray, fluorescence 635/667 (AID 1086); details: higher = more signal;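 further: score merges 667 nm fluorescence with signal-to-noise of each printed compound spot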
[10] = binders of probe aHhip on microarray, primary screen, stem cell growth factor project, biochemical, small-molecule microarray, fluorescence 635/667 (AID 1087); details: higher = more signal;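 further: score merges spot fluorescence at 667nm with spot signal to noise ratio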
[11] = system: PRMT1 (protein arginine N-methyltransferase 1); test: PRMT1 binders on small-molecule microarrays, primary screen, biochemical, small-molecule microarray, 635 nm fluorescence (AID 1088); details: small-molecule microarray binding, higher = more signal;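 further: binding of Prmt1 protein to compounds spotted on small-molecule microarray slides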
[12] = yeast growth modulation, basal conditions, primary screen, YJM789 clinical isolate, OD600, 24 h (AID 1089);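 further: growth of clinical yeast isolate S. cerevisiae YJM 789 seeded 1000 cells per well; test concentration not given here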; details: S. cerevisiae YJM789 growth, higher = more signal, called active from +8 up or from −8 down
[13] = fission yeast growth modulation, primary screen, strain 972, OD600, 24 h, no modulator (AID 1090);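 further: basal condition with compound alone and no growth modifier present; test concentration not given here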; details: S. pombe 972 growth, higher = more signal, called active from +8 up or from −8 down
[14] = S. cerevisiae growth modulation with rapamycin, primary screen, strain BY4716, OD600, 96 h (AID 1091); details: higher = more signal, called active from +8 up or from −8 down; further: test concentration not given here
[15] = molecular target: Torsin-1A-interacting protein 2 (Homo sapiens) (UniProt Q8NFQ8); test: LULL1 binders on small-molecule microarray, primary screen, cell lysate, human LULL1 lysate, 635/667 nm fluorescence (AID 1092); details: hLULL1 lysate binding, 635 nm fluorescence, higher = more signal;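 further: probe is lysate of COS7 cells overexpressing human LULL1; score merges per-feature 667 nm fluorescence with signal-to-noise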
Torsin-1A-interacting protein 2 (Homo sapiens), sequence (Q8NFQ8 whole entry, looked up): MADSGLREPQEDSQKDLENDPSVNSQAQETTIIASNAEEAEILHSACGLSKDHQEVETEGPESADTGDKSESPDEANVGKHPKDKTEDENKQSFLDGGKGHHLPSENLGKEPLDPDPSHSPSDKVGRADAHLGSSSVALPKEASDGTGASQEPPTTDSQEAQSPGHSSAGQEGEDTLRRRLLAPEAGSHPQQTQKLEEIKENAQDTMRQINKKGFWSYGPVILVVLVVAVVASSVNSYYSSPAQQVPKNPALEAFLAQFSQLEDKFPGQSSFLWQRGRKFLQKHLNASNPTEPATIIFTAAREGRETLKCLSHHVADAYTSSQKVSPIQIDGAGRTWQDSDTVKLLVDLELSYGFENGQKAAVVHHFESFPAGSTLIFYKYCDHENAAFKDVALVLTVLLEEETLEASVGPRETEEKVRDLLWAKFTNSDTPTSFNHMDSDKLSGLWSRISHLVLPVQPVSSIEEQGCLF

[16] = E. coli growth modulation, two-sided OD650, primary screen, E. coli filamentation project, strain DRC41, 24 h (AID 1093); details: OD650, 24 h, higher = more signal, called active from +8 up or from −8 down;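 further: MC1000 strain lacking acrAB efflux and sulA so SOS filamentation is blocked; test concentration not given here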
[17] = small-molecule microarray binders of probe aLefty2, primary screen, biochemical, biotinylated probe, 635/667 nm fluorescence (AID 1094); details: higher = more signal;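 further: score merges spot fluorescence near 667 nm with spot signal-to-noise ratio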
[18] = system: Noggin (protein binding on small-molecule microarray); test: Noggin binders on small-molecule microarray, primary screen, biochemical, 635/667 nm fluorescence (AID 1095); details: 635 nm fluorescence, higher = more signal;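 further: score merges 667 nm feature fluorescence with signal to noise over triplicate slides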
[19] = molecular target: Neurogenic locus notch homolog protein 3 (Homo sapiens) (UniProt Q9UM47); test: NOTCH3 binders on small-molecule microarray, primary screen, biochemical, 635/667 nm fluorescence (AID 1096); details: NOTCH3 binding, 635 nm fluorescence, higher = more signal
[20] = small-molecule microarray binders of probe aEGFR, primary screen, biochemical, biotinylated probe, 635/667 nm fluorescence (AID 1097); details: higher = more signal;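 further: probe is a biotinylated anti-EGFR antibody binding compounds printed on slides; score combines fluorescence near 667 nm and signal to noise of each spot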

Structure (SMILES)	composite z-score [1]	composite z-score [2]	composite z-score [3]	composite z-score [4]	composite z-score [5]	composite z-score [6]	composite z-score [7]	z-score [8]	composite z-score [9]	composite z-score [10]	composite z-score [11]	z-score [12]	z-score [13]	z-score [14]	composite z-score [15]	z-score [16]	composite z-score [17]	composite z-score [18]	composite z-score [19]	composite z-score [20]
[N-]=[N+]=NCc1ccccc1[C@H]1OC(c2ccc(OCCCO)cc2)=N[C@@]1(CCS(=O)(=O)c1ccccc1)C(=O)NCC(O)CO (stereo not given in full)	0.115	-0.191	0.252	0.564	1.47	1.25	1.36	0.515 (inactive)	1.46	0.126	1.56	0.633 (inactive)	-0.107 (inactive)	3.65 (inactive)	3.79	-0.28 (inactive)	0.0761	0.286	1.06	0.178
COc1ccc([Si](C)(C)[C@@H]2[C@@H](CC(=O)N(CCO)Cc3ccccc3)O[C@]3(C(=O)N(Cc4cccc(N5C(=O)c6cccc7cccc5c67)c4)c4ccccc43)[C@H]2C)cc1	-0.143	0.167	-0.105	0.409	-0.127	0.442	0.763	-1.05 (inactive)	0.116	-0.0193	0.737	0.121 (inactive)	-0.534 (inactive)	2.09 (inactive)	0.36	2.11 (inactive)	-0.259	1.33	0.455	-0.115
O=C1C[C@@](C(=O)NCCN2CCOCC2)(c2ccc([N+](=O)[O-])cc2)[C@@H](c2ccc(CO)cc2I)N1C1CCCCC1	-0.218	-0.0103	-0.0736	0.262	0.64	0.148	1.43	1.21 (inactive)	-0.0352	-0.0717	1.3	-1.9 (inactive)	-2.09 (inactive)	-1.05 (inactive)	2.79	0.685 (inactive)	-0.147	0.914	0.91	-0.0963
C[C@H]1NC(=O)[C@@]23C(=O)N[C@@H](Cc4ccccc4)C2[C@H](C)[C@@]2(C)O[C@H]2C3/C=C/C/C=C\CNC(=O)[C@H](Cc2ccccc2)NC1=O (stereo not given in full)	-0.536	0.0198	-0.206	0.533	-0.158	1.4	1.11	1.8 (inactive)	-0.107	-0.137	0.44	0.907 (inactive)	-0.236 (inactive)	0.952 (inactive)	0.834	-0.225 (inactive)	-0.213	1.22	0.967	-0.096
N#Cc1ccc(C(O)C2C=CC3C(=O)N(c4ccccc4)C(=O)C3N2Nc2ccccc2)cc1 (stereo not given)	0.396	0.0518	0.129	0.77	1.32	1.19	1.08	-0.627 (inactive)	0.833	-0.069	0.0016	0.953 (inactive)	-0.145 (inactive)	-0.248 (inactive)	2.62	0.445 (inactive)	0.443	-0.383	0.744	0.104
CCOC(=O)C[C@H]1[C@H](OC(=O)c2cc3ccccc3oc2=O)[C@@H](NC(=O)c2ccc(-c3ccccc3)cc2)c2cc(OCCCO)ccc2N1C(=O)c1ccc2ccccc2n1	-0.494	0.804	-0.0563	0.684	0.652	0.751	1.03	-0.185 (inactive)	0.619	-0.0994	1.25	0.443 (inactive)	0.394 (inactive)	1.14 (inactive)	1.92	-0.0642 (inactive)	-0.084	0.873	1.05	-0.0531
C=C(C)[C@@H]1CC=C(C(O)C2C=CC3C(=O)N(c4ccccc4)C(=O)C3N2Nc2ccccc2F)CC1 (stereo not given in full)	0.264	0.0754	0.195	0.825	1.63	1.94	1.22	-1.51 (inactive)	1.84	0.18	1.57	1.59 (inactive)	1.09 (inactive)	3.06 (inactive)	3.64	-1.48 (inactive)	0.0865	0.443	1.01	0.11
C=CCOC(=O)[C@H]1[C@@H]2C(=O)O[C@@H](c3ccccc3)[C@@H](c3ccccc3)N2[C@@H](c2ccc(OCCOC(=O)[C@@H]3C[C@@H]4C(=O)N[C@@H](CCCCN(C)C)C(=O)N4[C@@H]3c3ccc(O)cc3)cc2)[C@]12C(=O)Nc1ccccc12	-0.0613	0.639	-0.113	0.389	0.69	0.965	1.26	0.585 (inactive)	0.29	0.0623	1.55	0.693 (inactive)	-2.78 (inactive)	0.436 (inactive)	2.57	-1.6 (inactive)	0.253	1.7	1.05	-0.0177
C=CCOC(=O)[C@H]1[C@@H]2C(=O)O[C@@H](c3ccccc3)[C@@H](c3ccccc3)N2[C@@H](c2ccc(OCCOC(=O)[C@H]3C[C@H]4C(=O)N[C@@H](CCCCNC(C)=O)C(=O)N4[C@H]3c3ccc(O)cc3)cc2)[C@]12C(=O)Nc1ccccc12	-0.0493	0.498	-0.0736	0.0817	0.307	0.285	0.999	-1.15 (inactive)	0.352	-0.0994	1.54	-5.42 (inactive)	-1.54 (inactive)	0.491 (inactive)	2.27	3.05 (inactive)	0.0557	1.63	0.991	-0.0509
COc1ccc(NC(=O)O[C@H]2[C@H](OC(=O)Nc3ccccc3)[C@H](OC(=O)Nc3ccccc3)[C@@H](OC)O[C@@H]2CO)cc1	0.474	1	0.338	1.19	1.15	1.61	1.25	-0.742 (inactive)	0.803	0.281	1.55	0.855 (inactive)	0.887 (inactive)	3.25 (inactive)	2.66	-0.873 (inactive)	0.31	0.691	0.989	0.644
